{"source": "PubChem BioAssay AID651656", "about": "(NMMLSC, 2012)", "note": "A number with no mark means an inactive call.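 How the source made its calls: active means viability at the highest tested concentration below 50%; inactive means the rest.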"}
{"test": "cytotoxicity in ABCB6-expressing K562 cells, dose response, cytotoxicity control for ABCB6 inhibitor project, cell-based, CellTiter-Glo luminescence, PowderSet01 powders (AID 651656)", "conditions": "18 h; series mostly up to 100 µM; viability: at the top concentration", "units": {"viability": "%"}}
{"smiles": "CC(=O)Nc1ccc(NC(=O)c2nc(S(=O)(=O)Cc3cccc(C)c3)ncc2Cl)cc1", "viability": 63.3}
{"smiles": "CCOc1ccccc1NC(=O)c1nc(S(=O)(=O)Cc2cccc(C)c2)ncc1Cl", "viability": 65.6}
{"smiles": "CC(=O)Nc1ccc(NC(=O)c2nc(S(=O)(=O)Cc3ccccc3)ncc2Cl)cc1", "viability": 83.2}
{"smiles": "CCc1ccc(NC(=O)c2nc(S(=O)(=O)Cc3ccccc3)ncc2Cl)cc1", "viability": 72.5}
